Laboratory results: the supplement of paper PMC13380429

Test system: Vero E6 infected with SARS-CoV-2
Test: inhibition of SARS-CoV-2 cytopathic effect; higher = more antiviral protection, active = above 15
Details: 48 h

Measured: inhibition of SARS-CoV-2 cytopathic effect

COc1cccc(C2(O)CCCCC2CN(C)C)c1 (stereo not given)
inactive: 1 nM 3.29% | 8.33 nM 6.35% | 100 nM 2.41% | 833.33 nM -2.01% | 10000 nM -5.31%

O=C(c1ccc(CN2CCOCC2)cc1)N1CCN(C2CC2)CC1 [bavisant]
inactive: 1 nM 0.41% | 8.33 nM 1.98% | 100 nM -1.82% | 833.33 nM -0.97% | 10000 nM 5.67%

Cc1cccc(C)c1NC(=O)c1ccc(N)cc1 [ameltolide]
inactive: 1 nM 0.76% | 8.33 nM 1.03% | 100 nM 0.37% | 833.33 nM -0.04% | 10000 nM -2.67%

CN1[C@@H]2CC[C@H]1C[C@@H](OC(c1ccc(F)cc1)c1ccc(F)cc1)C2 [3-alpha-bis-(4-fluorophenyl)-methoxytropane]
inactive: 1 nM 0.13% | 8.33 nM 1.33% | 100 nM -2.46% | 833.33 nM -1.34% | 10000 nM -5.09%

CC(C)(C)c1ccc(/C=C/C(=O)Nc2ccc3c(c2)OCCO3)cc1
inactive: 1 nM -2.25% | 8.33 nM 0.94% | 100 nM 1.24% | 833.33 nM -0.32% | 10000 nM -0.3%

CCCCc1nn(-c2ccccc2C(F)(F)F)c(=O)n1Cc1ccc(-c2ccccc2S(=O)(=O)NC(=O)c2sccc2C)cc1
inactive: 1 nM 0.19% | 8.33 nM -0.03% | 100 nM 2.56% | 833.33 nM -2.77% | 10000 nM -1.65%

CC(C)(C)C1CCc2c(sc(NC(=O)c3ccco3)c2C(=O)O)C1 (stereo not given)
inactive: 1 nM 0.37% | 8.33 nM 3.15% | 100 nM 1.01% | 833.33 nM 0.8% | 10000 nM -2.29%

CC[C@H]1[C@@H](O)[C@@H]2[C@H](CC[C@]3(C)[C@@H]([C@H](C)CCOS(=O)(=O)O)CC[C@@H]23)[C@@]2(C)CC[C@@H](O)C[C@@H]12
inactive: 1 nM 0.86% | 8.33 nM 1.92% | 100 nM -0.03% | 833.33 nM 1.94% | 10000 nM 1.9%

c1ccc([C@H]2CNCc3ccccc32)cc1 [4-phenyl-1,2,3,4-tetrahydroisoquinoline]
inactive: 1 nM -0.57% | 8.33 nM 5.18% | 100 nM 3.96% | 833.33 nM 8.92% | 10000 nM 3%

CC(=O)NCCCS(=O)(=O)O [acamprosate]
inactive: 1 nM -2.95% | 8.33 nM 1.47% | 100 nM -2.01% | 833.33 nM -3.15% | 10000 nM -1.78%

Oc1ncnc2[nH]ncc12 [allopurinol]
inactive: 1 nM -15.3% | 8.33 nM -12.3% | 100 nM -11.2% | 833.33 nM -10.9% | 10000 nM -7.04%

COc1cc([C@@H]2c3cc4c(cc3[C@@H](O[C@@H]3O[C@@H]5CO[C@@H](C)O[C@H]5[C@H](O)[C@H]3O)[C@H]3COC(=O)[C@H]23)OCO4)cc(OC)c1O [etoposide]
inactive: 1 nM 6.79% | 8.33 nM -0.79% | 100 nM -0.58% | 833.33 nM -2.82% | 10000 nM 4.17%

NC(=O)c1ncn([C@@H]2O[C@H](CO)[C@@H](O)[C@H]2O)c1N [acadesine]
inactive: 1 nM 0.23% | 8.33 nM 2.34% | 100 nM 1.8% | 833.33 nM 0.21% | 10000 nM -1.3%

O=C(Nc1cccnc1)N1CCC(Cc2cccc(Oc3ccc(C(F)(F)F)cn3)c2)CC1
inactive: 1 nM 0.55% | 8.33 nM -2.38% | 100 nM -1.02% | 833.33 nM 3.15% | 10000 nM -28.6%

CSCC[C@H](NC(=O)[C@H](CC(C)C)NC(=O)[C@@H](Cc1c[nH]c2ccccc12)NC(=O)[C@H](Cc1ccccc1)N(C)C(=O)[C@@H](Cc1c[nH]c2ccccc12)NC(=O)[C@@H](N)CCCNC(=N)N)C(N)=O [antagonist-g]
inactive: 1 nM 2.09% | 8.33 nM 0.43% | 100 nM -0.05% | 833.33 nM 1.24% | 10000 nM -1.09%

Cc1[nH]c(/C=C2\C(=O)Nc3ccc(F)cc32)c(C)c1C(=O)NCCN1CCCC1 [toceranib]
inactive: 1 nM -2.12% | 8.33 nM -2.33% | 100 nM -1.03% | 833.33 nM -1.29% | 10000 nM -7.87%

C[C@H]1COc2c(C3(N)CC3)c(F)cc3c(=O)c(C(=O)O)cn1c23 [pazufloxacin]
inactive: 1 nM -5.2% | 8.33 nM -1.82% | 100 nM 2.15% | 833.33 nM 0.57% | 10000 nM -3.15%
